Assay [1] is described as follows: compounds altering viability of human ES cells (AID 493140).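 Note: cells exposed to compounds for four days before counting.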 The note with it: human embryonic stem cell survival screen; stronger effect = higher value.
Assay [2] deals with Aerobactin synthetase IucA (Klebsiella pneumoniae). Put plainly: inhibition of K. pneumoniae IucA enzyme – biochemical, Tocris library, absorbance (AID 1345561).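 Note: 100% = enzyme without compound and 0% = no enzyme.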 The note with it: purified IucA enzyme assay, absorbance (OD) read-out; stronger effect = lower value;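 tested at 8 µM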.
A short description of assay [3]: viability loss in pontine glioma line – cell-based, SU-DIPG-XVII, MIPE5.0, CellTiter-Glo, qHTS, dose response (AID 1347060; cut-off not given, nearly all actives have AC50 up to about 26 µM;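 for AC50: cells exposed to compound for 48 hours before viability readout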). The note with it: CellTiter-Glo ATP luminescence. A general note: Cellular ATP, detected with luciferase, serves as a proxy for viable cell number.
Assay [4] is described as follows: viability loss in pontine glioma line – cell-based, SU-DIPG-XIII, MIPE4.0, CellTiter-Glo, qHTS, dose response (AID 1347061; cut-off not given, nearly all actives have AC50 up to about 37 µM;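 note: cells exposed to compound for 48 hours before readout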). The note with it: CellTiter-Glo ATP luminescence.
A short description of assay [5]: viability loss in pontine glioma line – cell-based, JHH-DIPG-1, MIPE4.0, CellTiter-Glo, qHTS, dose response (AID 1347062; cut-off not given, nearly all actives have AC50 up to about 27 µM;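 for AC50: cells exposed to compound for two days before readout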). The note with it: JHH-DIPG-1 viability, CellTiter-Glo ATP luminescence.
Assay [6] in a line: viability loss in pontine glioma line – cell-based, SU-DIPG-IV, MIPE4.0, CellTiter-Glo, qHTS, dose response (AID 1347063; cut-off not given, nearly all actives have AC50 up to about 30 µM;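 note: compound exposure lasted 48 hours before the viability readout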). The note with it: CellTiter-Glo ATP luminescence.
Assay [7] can be described thus: growth inhibition of DIPG cells – cell-based, MIPE4.0 library, CellTiter-Glo luminescence, qHTS (AID 1347066; cut-off not given, nearly all actives have AC50 up to about 30 µM;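 note: cells exposed to compound for 48 hours before readout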). The note with it: SU-DIPG-VI viability, CellTiter-Glo ATP luminescence.
The nature of assay [8]: JHH-DIPG-1 glioma cell viability, MIPE5.0 library, CellTiter-Glo luminescence, qHTS (AID 1347067; cut-off not given, nearly all actives have AC50 up to about 26 µM;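 note: cells exposed to compound for 48 hours before readout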). The conditions noted are these: JHH-DIPG-1 glioma viability, CellTiter-Glo ATP luminescence.
The nature of assay [9]: growth inhibition of DIPG cells – cell-based, MIPE5.0 library, qHTS (AID 1347068; cut-off not given, nearly all actives have IC50 up to about 30 µM). The note with it: SU-DIPG-XXV viability. (In qHTS, concentration-response curves come from the screen itself.)
Assay [10] in a line: compounds altering Cy5-DNA-NS3h complex signal – biochemical, LOPAC1280, artefact control for HCV NS3 helicase inhibitor project (AID 687037). The note with it: Cy5-DNA-NS3h complex fluorescence interference counterscreen. On the technique in general: A counterscreen serves to expose hits that act by an unwanted route or on another target.
Assay [11] in a line: viability loss in pontine glioma line – cell-based, SU-DIPG-XIII, MIPE5.0, CellTiter-Glo, qHTS, dose response (AID 1347064; cut-off not given, nearly all actives have AC50 up to about 23 µM;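 for AC50: cells exposed to compound for 48 hours before the viability read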). The note with it: CellTiter-Glo ATP luminescence.
In assay [12] the target is ATP-dependent translocase ABCB1 (Homo sapiens) (UniProt P08183). The assay is described as follows: P-glycoprotein substrate transport blockade – cell-based (AID 377; in the data active = fluorescence slope change above about 50%). The note with it: MDR1-expressing cells, fluorescent substrate accumulation slope; stronger effect = higher value; concentration not given here.

A number with no mark means an inactive call. Inconclusive results are not listed. Calls of active or inactive are those of the source. Unless noted, the rule behind the calls is not given here.

As usually defined, the remaining activity is the signal under treatment as a percentage of the control signal. As usually defined, the AC50 is the midpoint of the concentration-response curve, whichever way the signal moves.

Sequence of ATP-dependent translocase ABCB1 (Homo sapiens) (P08183 whole entry, looked up): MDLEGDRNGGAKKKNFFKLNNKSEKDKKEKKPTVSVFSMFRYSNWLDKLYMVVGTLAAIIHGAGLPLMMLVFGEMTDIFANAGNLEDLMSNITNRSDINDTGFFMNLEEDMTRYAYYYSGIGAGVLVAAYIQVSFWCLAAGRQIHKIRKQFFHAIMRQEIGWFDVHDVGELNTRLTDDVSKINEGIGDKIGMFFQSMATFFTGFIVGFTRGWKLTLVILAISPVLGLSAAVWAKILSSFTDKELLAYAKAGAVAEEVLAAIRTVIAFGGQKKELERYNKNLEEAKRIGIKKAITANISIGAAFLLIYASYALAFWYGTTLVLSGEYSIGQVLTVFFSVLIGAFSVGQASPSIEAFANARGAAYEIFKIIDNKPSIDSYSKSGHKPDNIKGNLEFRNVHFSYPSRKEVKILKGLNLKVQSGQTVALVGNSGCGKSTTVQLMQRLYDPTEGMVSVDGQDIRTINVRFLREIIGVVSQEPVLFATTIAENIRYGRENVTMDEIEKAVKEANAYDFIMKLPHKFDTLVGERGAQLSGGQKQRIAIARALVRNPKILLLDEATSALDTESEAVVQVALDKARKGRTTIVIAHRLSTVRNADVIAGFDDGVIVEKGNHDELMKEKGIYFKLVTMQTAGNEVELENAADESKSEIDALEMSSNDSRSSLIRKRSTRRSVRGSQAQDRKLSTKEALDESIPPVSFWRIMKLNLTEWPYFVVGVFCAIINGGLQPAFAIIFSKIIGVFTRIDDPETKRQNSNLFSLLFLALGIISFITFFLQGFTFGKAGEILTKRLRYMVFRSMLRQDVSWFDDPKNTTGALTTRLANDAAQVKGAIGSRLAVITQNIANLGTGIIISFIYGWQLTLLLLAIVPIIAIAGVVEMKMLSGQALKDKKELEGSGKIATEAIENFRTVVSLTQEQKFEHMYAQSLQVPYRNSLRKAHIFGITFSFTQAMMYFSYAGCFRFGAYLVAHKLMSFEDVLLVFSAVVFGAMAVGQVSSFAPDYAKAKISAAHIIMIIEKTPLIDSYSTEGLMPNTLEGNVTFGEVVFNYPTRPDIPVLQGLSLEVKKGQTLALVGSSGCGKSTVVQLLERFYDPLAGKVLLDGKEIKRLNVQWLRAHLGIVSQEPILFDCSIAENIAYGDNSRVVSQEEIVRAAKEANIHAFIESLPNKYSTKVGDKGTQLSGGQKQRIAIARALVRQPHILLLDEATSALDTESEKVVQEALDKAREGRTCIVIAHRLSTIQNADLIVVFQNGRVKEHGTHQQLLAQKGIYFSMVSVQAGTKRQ

Consider `COc1cc(CNC(=O)CCCC/C=C/C(C)C)ccc1O`, for which, in assay [1], the survival was 2.67. Further, the remaining activity in assay [2] is 122%. For the same compound, the compound was called inactive in assay [3], in [4], in assay [5], in assay [6], in assay [7] and in [8]. Moreover, the outcome in [9] was inactive.

Regarding `NCCc1cnc[nH]1`, the fluorescence ratio (interference) in assay [10] was 1. For the same compound, the remaining activity in [2] was 107%. Further, the call in [3], in assay [4], in [5], in assay [11], in assay [7] and in [8] was inactive. Also, the compound was called inactive in [9].

For the compound `CN1C[C@H](C(=O)N[C@]2(C)O[C@@]3(O)[C@@H]4CCCN4C(=O)[C@H](Cc4ccccc4)N3C2=O)C[C@@H]2c3cccc4[nH]cc(c34)C[C@H]21`, the fluorescence slope change in assay [12] was 122% (active). The survival in assay [1] is 19.1. In addition, in assay [10], the fluorescence ratio (interference) was 1. In addition, the remaining activity in assay [2] was 86.1%.

Regarding `O=C(O)c1cccnc1C(=O)O`, in [10], the fluorescence ratio (interference) is 1. In assay [2], the remaining activity was 95.4%.

In the case of `COc1c(C)c2c(c(O)c1C/C=C(\C)CCC(=O)O)C(=O)OC2`, the survival in assay [1] is 0.167. For the same compound, in [2], the remaining activity was 113%. Moreover, in [3], the AC50 was 0.742 µM (active). In addition, in assay [7], the compound was classed as inactive.

As for `CCCCCCCCCCCC1=C(O)C(=O)C=C(O)C1=O`, the remaining activity in [2] was 99.6%. Also, the result in [4] and in assay [9] was inactive. In addition, the AC50 in assay [6] was 0.0526 µM (active).

With `CCCCOc1cc(CC2CNC(=O)N2)ccc1OC` (stereo unspecified), in assay [10], the fluorescence ratio (interference) was 1. Besides, the remaining activity in assay [2] was 104%.

Turning to `O=c1cc(-c2ccccc2)oc2cc(O)c(O)c(O)c12`, the remaining activity in [2] was 119%. In addition, the compound was classed as inactive in assay [4] and in assay [6].

Regarding `O=c1cc(-c2ccc(O)cc2)oc2cc(O)cc(O)c12`, in assay [1], the survival was 17.8. Moreover, the fluorescence ratio (interference) in assay [10] was 1. Further, in [2], the remaining activity is 107%. In addition, the AC50 in assay [3] is 16.6 µM (active); in [5], 2.35 µM (active); in [6], 2.96 µM (active); in assay [11], 16.6 µM (active).

Regarding `Cc1cc(O)c2c(c1)C(=O)c1cc(O)cc(O)c1C2=O`, the fluorescence ratio (interference) in assay [10] is 1. Also, the compound was called inactive in assay [4], in [5], in [11] and in [7].

Consider `COc1ccc(-c2coc3cc(O)ccc3c2=O)cc1`, for which the outcome in [4], in assay [5], in [6] and in [7] was inactive.

Turning to `OCc1ccccc1O[C@@H]1O[C@H](CO)[C@@H](O)[C@H](O)[C@H]1O`, the compound was classed as inactive in [3], in assay [4], in assay [5], in [6], in assay [11] and in assay [7]. Also, the call in [8] and in [9] was inactive.

Turning to `C1CCc2nnnn2CC1`, in assay [12], the fluorescence slope change was 136% (active). In [1], the survival is 27.4. Also, the fluorescence ratio (interference) in assay [10] was 1. In addition, the remaining activity in [2] was 117%.

With `O=C(/C=C/c1ccc(O)cc1)c1ccc(O)cc1O`, in assay [10], the fluorescence ratio (interference) is 0.9. The outcome in assay [3] was inactive.

For the compound `O=C(CCc1ccc(O)cc1)c1c(O)cc(O)cc1O[C@@H]1O[C@H](CO)[C@@H](O)[C@H](O)[C@H]1O`, the outcome in assay [4], in [5], in [6], in assay [11], in assay [7] and in assay [9] was inactive.

Turning to `CCC(c1ccc(O)cc1)C(CC)c1ccc(O)cc1` (stereo unspecified), the fluorescence slope change in assay [12] was 18%. The survival in [1] was 2.75. Moreover, the compound was classed as inactive in assay [3], in assay [5], in assay [11] and in assay [9].

For `O=C(/C=C/C=C/c1ccc2c(c1)OCO2)N1CCCCC1`, in [12], the fluorescence slope change is 92.2% (active). Besides, the survival in assay [1] was 6.58. Besides, the compound was classed as inactive in assay [3], in assay [4], in assay [5], in assay [6], in [11] and in [7]. The outcome in assay [8] and in assay [9] was inactive.

Consider `COc1cc(O)c2c(c1)C(=O)c1cc(C)cc(O)c1C2=O`, for which the result in assay [4], in assay [5] and in assay [7] was inactive.

As to `NC(N)=NC(N)=Nc1ccccc1`, in [10], the fluorescence ratio (interference) is 1. Also, the remaining activity in assay [2] was 119%.

For the compound `COc1ccc(-c2cc(=O)c3c(O)cc(O)cc3o2)cc1O`, the figures for the AC50 in [4] and in [7] were 11.8 µM (active) and 10.5 µM (active), respectively.

The record behind these values is PubChem BioAssay.
